Of roughly 7,900 targets only a part is listed; those with a hit were picked by preference. About 0.6% of all pairs of compound and target were hits.
Tests used:
Assay in all cases: log2 fold change, soluble protein after heating vs DMSO (PISA); higher = thermal stabilisation; K562 cells, 10 uM, 30 min; active = over 0.2 and 3.5 SD of the protein, either way, in both replicates (recomputed)
[1] = compound: CN1CCN(CCOc2cc(OC3CCOCC3)c3c(Nc4c(Cl)ccc5c4OCO5)ncnc3c2)CC1 [saracatinib]
Procedure, shortened: (§1)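 K562 cells (2×10^6 cells/mL) were treated with 10 μM compound for 30 min, and aliquots were heated for 3 min over 48°C-58°C. Pooled aliquots were extracted in PBS with 0.5% NP-40 at 4°C, and the supernatant after 21,000xg for 90 min was measured by TMTpro 16plex LC-MS/MS with channel sums equalised. Reported thermal stability, relative to control samples and from duplicates, is a log2 fold change.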

[2] = compound: CN1CCN(c2nc(C3=C(c4c[nH]c5ccccc45)C(=O)NC3=O)c3ccccc3n2)CC1 [sotrastaurin]
Procedure, shortened: as §1

[3] = compound: CN1CC[C@H](c2c(O)cc(O)c3c(=O)cc(-c4ccccc4Cl)oc23)[C@H](O)C1 [alvocidib]
Procedure, shortened: as §1

[4] = compound: CN1CCc2c(c3ccccc3n2Cc2ccc(C(=O)NO)cc2)C1 [Tubastatin A]
Procedure, shortened: as §1

[5] = compound: CNC(=O)C1=CC=CC=C1NC2=NC(=NC=C2Cl)NC3=C(C=C(C=C3)N4CCOCC4)OC
Procedure, shortened: as §1

[6] = compound: CNC(=O)c1ccc(Nc2ncc(C(F)(F)F)c(NCc3nccnc3N(C)S(C)(=O)=O)n2)cc1 [defactinib]
Procedure, shortened: as §1

[7] = compound: CNCc1ccc(-c2[nH]c3cc(F)cc4c3c2CCNC4=O)cc1 [rucaparib]
Procedure, shortened: as §1

[8] = compound: CNc1nc(-c2ccc3c(N)n[nH]c3c2)cc(N2C[C@@H](C(=O)NC3CCCCC3)CC[C@H]2C)n1
Procedure, shortened: as §1

[9] = compound: COC(=O)N[C@@H](C)CNc1nccc(-c2cn(C(C)C)nc2-c2cc(Cl)cc(NS(C)(=O)=O)c2F)n1 [encorafenib]
Procedure, shortened: as §1

[10] = compound: COC(=O)[C@H](CCSC)NC(=O)C1=C(C=C(C=C1)NC[C@H](CS)N)C2=CC=CC=C2
Procedure, shortened: as §1

[11] = compound: COC1=CC=C(C=C1)CN2C=CC3=C2C=C(C=C3)C(=O)NO
Procedure, shortened: as §1

[12] = compound: CON(C)C(=O)N1N=C(c2cc(F)ccc2F)S[C@@]1(CCCN)c1ccccc1 [filanesib]
Procedure, shortened: as §1

[13] = compound: CO[C@H]1C[C@@H]2CC[C@@H](C)[C@@](O)(O2)C(=O)C(=O)N2CCCC[C@H]2C(=O)O[C@H]([C@H](C)C[C@@H]2CC[C@H](n3cnnn3)[C@H](OC)C2)CC(=O)[C@H](C)/C=C(\C)[C@@H](O)[C@@H](OC)C(=O)[C@H](C)C[C@H](C)/C=C/C=C/C=C/1C [zotarolimus]
Procedure, shortened: as §1

[14] = compound: COc1cc(C(=O)O)ccc1NC(=O)[C@@H]1N[C@@H](CC(C)(C)C)[C@](C#N)(c2ccc(Cl)cc2F)[C@H]1c1cccc(Cl)c1F [idasanutlin]
Procedure, shortened: as §1

[15] = compound: COc1cc(Nc2ncc3c(n2)-c2ccc(Cl)cc2C(c2c(F)cccc2OC)=NC3)ccc1C(=O)O [alisertib]
Procedure, shortened: as §1

[16] = compound: COc1cc2nc(-c3cc(F)ccc3O)nc(N[C@@H]3CNC[C@H]3C(C)(C)O)c2cc1OC
Procedure, shortened: as §1

[17] = compound: COc1cc2ncnc(Nc3ccc(F)c(Cl)c3)c2cc1OCCCN1CCOCC1 [gefitinib]
Procedure, shortened: as §1

[18] = compound: COc1cccc2cc(-c3nc([C@H]4CC[C@H](C(=O)O)CC4)n4ncnc(N)c34)[nH]c12
Procedure, shortened: as §1

[19] = compound: CS(=O)(=O)CCNCc1ccc(-c2ccc3ncnc(Nc4ccc(OCc5cccc(F)c5)c(Cl)c4)c3c2)o1 [lapatinib]
Procedure, shortened: as §1

[20] = compound: CS(=O)(=O)N1CCN(Cc2cc3nc(-c4cccc5[nH]ncc45)nc(N4CCOCC4)c3s2)CC1 [pictilisib]
Procedure, shortened: as §1

Measured: log2 fold change

DHRS3 (UniProt O75911)
UniProt O75911, sequence (O75911 whole entry, looked up): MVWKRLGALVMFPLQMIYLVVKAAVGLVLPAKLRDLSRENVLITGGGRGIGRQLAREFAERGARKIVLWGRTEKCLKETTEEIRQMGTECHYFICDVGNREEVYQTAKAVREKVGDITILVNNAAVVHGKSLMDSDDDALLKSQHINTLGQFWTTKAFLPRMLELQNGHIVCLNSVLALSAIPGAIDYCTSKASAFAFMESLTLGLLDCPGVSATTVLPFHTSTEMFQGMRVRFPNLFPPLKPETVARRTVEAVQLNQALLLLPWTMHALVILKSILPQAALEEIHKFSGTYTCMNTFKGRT
inactive: [1] -0.022 | [2] -0.008 | [3] 0.001 | [4] -0.042 | [5] 0.044 | [6] 0.077 | [7] -0.04 | [8] -0.016 | [9] 0.004 | [10] 0.027 | [11] 0.13 | [12] -0.009 | [13] -0.056 | [14] -0.107 | [15] 0.008 | [16] 0.031 | [17] 0.067 | [18] 0.021 | [19] 0.065 | [20] 0.019

DMAC1 (UniProt Q96GE9)
active: [1] -0.509
inactive: [2] 0 | [3] -0.003 | [4] 0.031 | [5] -0.077 | [6] -0.048 | [7] -0.124 | [8] 0.005 | [9] -0.105 | [10] -0.019 | [11] -0.121 | [12] 0.04 | [13] -0.04 | [14] -0.339 | [15] -0.174 | [16] -0.111 | [17] -0.074 | [18] 0.145 | [19] 0.053 | [20] 0.038

DCAF6 isoform 3 (UniProt Q58WW2)
UniProt Q58WW2, sequence (Q58WW2 whole entry, looked up): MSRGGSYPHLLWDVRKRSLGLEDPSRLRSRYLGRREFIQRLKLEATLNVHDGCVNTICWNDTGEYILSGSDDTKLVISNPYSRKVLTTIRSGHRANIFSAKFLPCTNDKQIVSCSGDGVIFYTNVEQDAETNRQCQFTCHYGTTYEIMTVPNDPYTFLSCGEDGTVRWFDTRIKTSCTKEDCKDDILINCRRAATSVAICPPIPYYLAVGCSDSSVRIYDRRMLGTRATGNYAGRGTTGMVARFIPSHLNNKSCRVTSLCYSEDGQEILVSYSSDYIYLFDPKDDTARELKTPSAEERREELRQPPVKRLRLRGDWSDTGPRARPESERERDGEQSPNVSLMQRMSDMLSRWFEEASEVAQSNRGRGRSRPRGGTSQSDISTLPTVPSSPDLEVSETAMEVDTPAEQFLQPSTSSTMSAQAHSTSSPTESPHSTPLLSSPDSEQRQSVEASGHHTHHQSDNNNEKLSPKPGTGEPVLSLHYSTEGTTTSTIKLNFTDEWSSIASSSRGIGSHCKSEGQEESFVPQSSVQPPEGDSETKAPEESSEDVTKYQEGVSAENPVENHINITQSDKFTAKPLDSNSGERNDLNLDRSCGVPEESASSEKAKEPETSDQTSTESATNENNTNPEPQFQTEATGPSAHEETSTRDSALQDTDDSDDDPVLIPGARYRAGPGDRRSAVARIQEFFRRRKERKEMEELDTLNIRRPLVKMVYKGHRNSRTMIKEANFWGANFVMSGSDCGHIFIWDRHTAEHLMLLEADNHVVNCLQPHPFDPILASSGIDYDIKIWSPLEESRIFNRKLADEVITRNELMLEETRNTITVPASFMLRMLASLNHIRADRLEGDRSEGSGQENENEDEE
inactive: [1] 0.093 | [2] 0.001 | [3] 0.001 | [4] -0.05 | [5] -0.027 | [6] -0.012 | [7] -0.028 | [8] -0.051 | [9] 0 | [10] 0.034 | [11] -0.007 | [12] -0.017 | [13] -0.045 | [14] -0.026 | [15] -0.081 | [16] -0.023 | [17] -0.01 | [18] 0.059 | [19] 0.016 | [20] 0.001

ELOVL1 (UniProt Q9BW60)
UniProt Q9BW60, sequence (Q9BW60 whole entry, looked up): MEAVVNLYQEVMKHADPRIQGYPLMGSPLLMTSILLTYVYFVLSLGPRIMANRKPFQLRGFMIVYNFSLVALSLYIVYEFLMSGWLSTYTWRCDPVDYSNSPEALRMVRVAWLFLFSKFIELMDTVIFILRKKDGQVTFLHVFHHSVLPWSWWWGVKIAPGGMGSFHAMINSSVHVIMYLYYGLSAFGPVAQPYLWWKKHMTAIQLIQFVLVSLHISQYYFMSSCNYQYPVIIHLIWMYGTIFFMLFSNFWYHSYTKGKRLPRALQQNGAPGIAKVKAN
inactive: [1] 0.015 | [2] 0.037 | [3] -0.011 | [4] -0.015 | [5] -0.223 | [6] -0.029 | [7] 0.05 | [8] 0.017 | [9] -0.011 | [10] 0 | [11] -0.103 | [12] -0.139 | [13] -0.051 | [14] -0.051 | [15] 0.032 | [16] -0.084 | [17] -0.087 | [18] 0.032 | [19] -0.078 | [20] -0.046

EXOC7 (UniProt Q9UPT5)
inactive: [1] 0.024 | [2] -0.218 | [3] -0.039 | [4] 0.029 | [5] -0.04 | [6] -0.06 | [7] -0.01 | [8] -0.077 | [9] 0.006 | [10] -0.047 | [11] 0.023 | [12] 0.032 | [13] 0.01 | [14] -0.076 | [15] -0.024 | [16] 0.149 | [17] -0.054 | [18] -0.053 | [19] -0.031 | [20] -0.057

DNAJC19 (UniProt Q96DA6)
UniProt Q96DA6, sequence (Q96DA6 whole entry, looked up): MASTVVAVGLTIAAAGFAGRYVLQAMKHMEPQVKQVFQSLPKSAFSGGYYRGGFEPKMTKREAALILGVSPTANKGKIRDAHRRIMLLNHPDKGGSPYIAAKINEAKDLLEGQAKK
inactive: [1] 0.025 | [2] -0.029 | [3] -0.021 | [4] -0.038 | [5] 0.003 | [6] -0.027 | [7] 0.01 | [8] -0.028 | [9] -0.044 | [10] -0.012 | [11] 0.096 | [12] -0.155 | [13] 0.016 | [14] -0.004 | [15] -0.022 | [17] 0.006 | [18] 0.045 | [19] -0.012 | [20] 0.025
active: [16] -0.205

CTSZ (UniProt Q9UBR2)
UniProt Q9UBR2, sequence (Q9UBR2 whole entry, looked up): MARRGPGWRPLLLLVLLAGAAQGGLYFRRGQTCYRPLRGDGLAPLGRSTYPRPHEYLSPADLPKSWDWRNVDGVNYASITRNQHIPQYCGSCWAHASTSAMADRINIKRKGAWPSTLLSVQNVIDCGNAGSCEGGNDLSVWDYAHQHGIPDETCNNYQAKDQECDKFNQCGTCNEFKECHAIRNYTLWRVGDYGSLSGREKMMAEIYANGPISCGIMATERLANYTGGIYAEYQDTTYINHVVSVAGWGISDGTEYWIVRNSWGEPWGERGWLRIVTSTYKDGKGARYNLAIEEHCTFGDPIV
inactive: [1] 0.025 | [2] 0.079 | [3] -0.008 | [4] -0.056 | [5] 0.005 | [6] 0 | [7] -0.098 | [8] 0.012 | [9] -0.012 | [10] 0.027 | [11] 0.073 | [12] -0.05 | [13] 0.011 | [14] -0.019 | [15] -0.079 | [16] -0.172 | [17] 0.035 | [18] 0.07 | [19] 0.015 | [20] 0.176

DTWD2 (UniProt Q8NBA8)
UniProt Q8NBA8, sequence (Q8NBA8 whole entry, looked up): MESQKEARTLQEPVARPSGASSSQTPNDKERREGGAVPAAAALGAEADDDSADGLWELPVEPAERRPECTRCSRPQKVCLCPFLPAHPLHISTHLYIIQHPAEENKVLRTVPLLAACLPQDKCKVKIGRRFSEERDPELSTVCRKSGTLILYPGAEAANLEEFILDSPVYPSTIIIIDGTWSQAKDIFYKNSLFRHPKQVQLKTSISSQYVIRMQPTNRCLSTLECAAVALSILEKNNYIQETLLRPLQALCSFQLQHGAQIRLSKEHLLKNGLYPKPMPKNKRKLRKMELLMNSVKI
inactive: [1] -0.032 | [2] -0.228 | [3] 0.059 | [4] -0.029 | [5] 0.111 | [6] -0.022 | [7] 0.05 | [8] 0.04 | [9] 0.002 | [10] -0.032 | [11] -0.229 | [12] 0.307 | [13] -0.036 | [14] -0.073 | [15] 0.069 | [16] -0.18 | [17] -0.159 | [18] 0.002 | [19] 0.151 | [20] -0.042

FADS1, A0A0A0MR51
inactive: [1] 0.013 | [2] -0.061 | [3] -0.086 | [4] 0.15 | [5] 0.112 | [6] -0.022 | [7] 0.005 | [8] 0.027 | [9] 0.004 | [10] 0 | [12] -0.112 | [13] -0.004 | [14] 0.055 | [15] -0.007 | [16] -0.111 | [17] 0.049 | [18] 0.009 | [19] 0.044 | [20] -0.092
active: [11] -0.31

EHBP1L1 (UniProt Q8N3D4)
UniProt Q8N3D4, sequence (Q8N3D4 whole entry, looked up): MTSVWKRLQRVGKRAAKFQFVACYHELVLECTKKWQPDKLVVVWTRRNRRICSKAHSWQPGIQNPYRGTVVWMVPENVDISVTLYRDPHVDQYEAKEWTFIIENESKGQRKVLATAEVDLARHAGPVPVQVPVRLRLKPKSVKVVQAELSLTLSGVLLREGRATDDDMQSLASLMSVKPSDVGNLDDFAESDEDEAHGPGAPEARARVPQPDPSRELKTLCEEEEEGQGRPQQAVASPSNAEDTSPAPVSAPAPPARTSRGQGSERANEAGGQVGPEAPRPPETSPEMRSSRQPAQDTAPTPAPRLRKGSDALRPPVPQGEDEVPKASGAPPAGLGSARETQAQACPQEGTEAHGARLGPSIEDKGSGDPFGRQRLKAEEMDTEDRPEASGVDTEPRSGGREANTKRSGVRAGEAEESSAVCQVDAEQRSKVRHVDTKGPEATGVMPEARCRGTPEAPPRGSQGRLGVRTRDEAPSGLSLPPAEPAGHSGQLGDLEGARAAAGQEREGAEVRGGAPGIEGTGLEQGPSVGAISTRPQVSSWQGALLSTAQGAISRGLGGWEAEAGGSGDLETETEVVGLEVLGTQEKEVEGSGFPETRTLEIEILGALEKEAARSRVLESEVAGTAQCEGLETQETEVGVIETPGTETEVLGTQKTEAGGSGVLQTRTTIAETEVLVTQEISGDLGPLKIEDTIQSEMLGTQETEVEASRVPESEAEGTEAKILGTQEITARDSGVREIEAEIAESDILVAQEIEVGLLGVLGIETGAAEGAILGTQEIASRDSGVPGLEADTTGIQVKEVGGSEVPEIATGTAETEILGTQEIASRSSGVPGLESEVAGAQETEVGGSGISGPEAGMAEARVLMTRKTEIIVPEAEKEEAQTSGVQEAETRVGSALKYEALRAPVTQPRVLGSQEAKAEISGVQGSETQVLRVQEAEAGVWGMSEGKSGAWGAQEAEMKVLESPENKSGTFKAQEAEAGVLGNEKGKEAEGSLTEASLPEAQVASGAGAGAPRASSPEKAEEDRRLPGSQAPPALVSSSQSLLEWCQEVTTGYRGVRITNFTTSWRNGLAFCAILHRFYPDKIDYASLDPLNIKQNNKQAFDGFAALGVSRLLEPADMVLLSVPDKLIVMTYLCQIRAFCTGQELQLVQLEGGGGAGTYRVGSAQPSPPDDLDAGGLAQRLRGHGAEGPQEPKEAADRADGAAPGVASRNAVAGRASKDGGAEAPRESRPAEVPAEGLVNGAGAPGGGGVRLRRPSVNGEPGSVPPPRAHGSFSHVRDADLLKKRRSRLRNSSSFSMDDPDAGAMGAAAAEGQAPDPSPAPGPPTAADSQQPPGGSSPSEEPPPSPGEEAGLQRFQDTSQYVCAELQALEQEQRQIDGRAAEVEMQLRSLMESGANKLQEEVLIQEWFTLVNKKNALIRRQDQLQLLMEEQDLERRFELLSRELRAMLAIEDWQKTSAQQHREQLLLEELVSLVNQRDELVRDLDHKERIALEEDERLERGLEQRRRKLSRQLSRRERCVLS
inactive: [1] -0.065 | [2] -0.082 | [3] -0.049 | [4] 0.098 | [5] -0.002 | [6] -0.089 | [7] 0.1 | [8] -0.008 | [9] 0.127 | [10] -0.017 | [11] 0.054 | [12] 0.147 | [13] 0.065 | [14] -0.021 | [15] -0.098 | [16] 0.119 | [17] -0.009 | [18] -0.026 | [19] 0.03 | [20] 0.217

FAM83D (UniProt Q9H4H8)
UniProt Q9H4H8, sequence (Q9H4H8 whole entry, looked up): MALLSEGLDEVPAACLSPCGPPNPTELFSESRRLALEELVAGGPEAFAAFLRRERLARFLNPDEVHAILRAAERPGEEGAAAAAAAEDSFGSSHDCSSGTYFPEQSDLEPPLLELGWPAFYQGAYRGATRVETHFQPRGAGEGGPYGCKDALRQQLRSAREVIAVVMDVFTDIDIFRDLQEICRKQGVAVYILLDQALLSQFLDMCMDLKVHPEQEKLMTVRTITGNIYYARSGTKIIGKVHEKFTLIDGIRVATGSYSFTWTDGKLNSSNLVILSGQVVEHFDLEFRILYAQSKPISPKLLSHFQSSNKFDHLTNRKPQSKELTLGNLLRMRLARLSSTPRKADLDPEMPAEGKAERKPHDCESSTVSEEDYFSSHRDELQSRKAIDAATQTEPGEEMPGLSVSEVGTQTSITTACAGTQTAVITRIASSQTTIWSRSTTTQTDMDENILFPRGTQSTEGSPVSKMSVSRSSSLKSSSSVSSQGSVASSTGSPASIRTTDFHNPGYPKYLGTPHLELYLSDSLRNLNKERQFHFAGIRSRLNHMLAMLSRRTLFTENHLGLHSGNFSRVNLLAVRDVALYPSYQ
inactive: [1] -0.014 | [2] -0.055 | [3] -0.088 | [4] -0.002 | [5] -0.004 | [6] -0.074 | [7] 0.078 | [8] 0.03 | [9] 0.071 | [10] -0.023 | [11] -0.009 | [12] 0.062 | [13] 0.051 | [14] -0.109 | [15] -0.135 | [16] 0.018 | [17] 0.05 | [18] -0.034 | [19] 0.021 | [20] -0.136

DUS3L (UniProt Q96G46)
inactive: [1] 0.02 | [2] -0.155 | [3] -0.037 | [4] -0.028 | [5] 0.022 | [6] -0.148 | [7] 0.204 | [8] -0.033 | [9] 0.016 | [10] 0.003 | [11] 0.069 | [12] 0.018 | [13] 0.001 | [14] 0.011 | [15] -0.071 | [16] 0.01 | [17] 0.02 | [18] 0.035 | [19] -0.037 | [20] -0.181

FAM114A2 (UniProt Q9NRY5)
inactive: [1] 0.005 | [2] -0.048 | [3] -0.078 | [4] -0.019 | [5] -0.001 | [6] -0.04 | [7] -0.022 | [8] -0.054 | [9] 0.008 | [10] 0.025 | [11] 0 | [12] -0.131 | [13] -0.01 | [14] -0.036 | [15] -0.038 | [16] -0.093 | [17] 0.002 | [18] 0.035 | [19] -0.009 | [20] -0.02

EIF3J (UniProt O75822)
inactive: [1] -0.042 | [2] -0.028 | [3] 0.006 | [4] -0.005 | [5] 0.019 | [6] 0.019 | [7] -0.072 | [8] -0.037 | [9] -0.008 | [10] -0.029 | [11] -0.067 | [12] -0.086 | [13] 0.007 | [14] -0.042 | [15] -0.018 | [16] 0.079 | [17] -0.004 | [18] -0.057 | [19] -0.057 | [20] -0.04

EMD (UniProt P50402)
UniProt P50402, sequence (P50402 whole entry, looked up): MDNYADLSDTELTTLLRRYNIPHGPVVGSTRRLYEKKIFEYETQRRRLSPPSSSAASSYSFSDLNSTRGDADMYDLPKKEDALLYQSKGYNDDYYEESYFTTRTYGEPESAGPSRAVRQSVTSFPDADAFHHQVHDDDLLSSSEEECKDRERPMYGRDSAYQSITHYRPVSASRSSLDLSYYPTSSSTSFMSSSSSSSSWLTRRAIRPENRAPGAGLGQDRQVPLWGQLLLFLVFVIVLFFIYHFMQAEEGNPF
inactive: [1] 0.011 | [2] 0.063 | [3] -0.043 | [4] -0.028 | [5] -0.046 | [6] -0.027 | [7] 0.008 | [8] -0.064 | [9] -0.056 | [10] 0.032 | [11] -0.049 | [12] -0.013 | [13] 0.007 | [14] 0.037 | [15] -0.08 | [16] -0.031 | [17] -0.053 | [18] 0.074 | [19] -0.025 | [20] 0.093

ETNK1 (UniProt Q9HBU6)
UniProt Q9HBU6, sequence (Q9HBU6 whole entry, looked up): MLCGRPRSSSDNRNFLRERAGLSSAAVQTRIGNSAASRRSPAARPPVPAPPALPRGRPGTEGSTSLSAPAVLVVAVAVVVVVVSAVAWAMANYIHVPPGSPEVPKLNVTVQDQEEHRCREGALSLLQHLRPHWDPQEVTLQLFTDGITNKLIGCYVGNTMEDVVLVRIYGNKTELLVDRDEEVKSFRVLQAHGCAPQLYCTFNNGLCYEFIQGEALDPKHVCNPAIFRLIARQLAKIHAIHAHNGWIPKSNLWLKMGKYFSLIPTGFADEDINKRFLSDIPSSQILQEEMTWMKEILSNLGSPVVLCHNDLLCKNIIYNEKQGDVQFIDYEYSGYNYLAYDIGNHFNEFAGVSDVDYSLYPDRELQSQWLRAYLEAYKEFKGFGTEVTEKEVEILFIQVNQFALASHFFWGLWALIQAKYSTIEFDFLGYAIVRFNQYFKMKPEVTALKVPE
inactive: [1] -0.037 | [2] -0.045 | [3] -0.028 | [4] 0.092 | [5] 0.053 | [6] -0.001 | [8] -0.039 | [9] -0.007 | [10] -0.027 | [11] -0.083 | [12] -0.172 | [13] 0.016 | [14] -0.105 | [15] -0.045 | [16] 0.013 | [17] -0.02 | [18] 0.01 | [19] 0.078 | [20] -0.044
active: [7] 0.295

From the supplement of paper PMC10849652
